Screening data deposited in PubChem by National Center for Advancing Translational Sciences (NCATS).
A selection: hits, their analogues and other compounds. The true share with any hit is near 17%.
HepG2 viability: qHTS for Inhibitors of TGF-b: Cytotox Counterscreen; HepG2 CAGA-GFP viability, ATP luminescence, 18 h; Potency, µM (series often up to 46.1 µM), hits mostly cytotoxic; 410,000 compounds, 0.76% hits
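HepG2 CAGA-GFP cells (1000/well, DMEM with 1% FBS) received compound, then TGF-beta at 500 pg/mL final, and were incubated 18 hours at 37 degrees C. Viability was read by CellTiter-Glo luminescence. Media-only wells were set as complete cell-killing and DMSO as no toxicity.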
TDP1 cell CPT: qHTS for Inhibitors of human tyrosyl-DNA phosphodiesterase 1 (TDP1): qHTS in cells in presence of CPT; 420,000 compounds, 12% hits; chicken DT40 Tdp1-/-;hTDP1 cells + 20 nM CPT, ATP luminescence, 48 h; Potency, µM (series often up to 46.2 µM), actives largely listed as inhibitors; also: nearly all actives have a fitted effect of over 55% in size
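Chicken DT40 Tdp1-/- cells stably complemented with human TDP1 were seeded at 400 cells/well in medium containing 20 nM camptothecin, exposed to pin-transferred compounds, and grown at 37 °C for at least 48 hr. Viability was read as ATP luminescence.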
TGFb inhibitor: qHTS for Inhibitors of TGF-b; HepG2 CAGA-GFP TGF-b/SMAD3 reporter, GFP fluorescence, 18 h; TGF-beta stimulated, 500 pg/mL final; Potency, µM (highest dose often 46.1 µM), usual class: inhibitors; 410,000 compounds, 1.2% hits; AID 588855, 2011; also: nearly all actives have a fitted effect of over 65% in size
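Per well, imaged GFP fluorescence of HEPG2 CAGA-GFP cells gives the signal; cells get compound, then TGF-beta (500 pg/mL final), 18 h at 37 degrees C; %Activity versus -TGF-beta and +DMSO controls.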
TDP1 cell noCPT: qHTS for Inhibitors of human tyrosyl-DNA phosphodiesterase 1 (TDP1): qHTS in cells in absence of CPT; DT40 Tdp1-/- hTDP1 cells, no CPT, ATP luminescence, 48 h; 420,000 compounds, 15% hits; AID 686978, 2013; Potency, µM (highest dose often 46.2 µM), most hits filed as inhibitors; also: nearly all actives have a fitted effect of over 55% in size
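Luminescent ATP content (CellTiter-Glo) served as the growth readout. Knockout chicken DT40 cells expressing human TDP1 were exposed to compounds without camptothecin for a minimum 48 hr at 37 °C.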
HT1080 IDH1KD tx: qHTS for induction of synthetic lethality in tumor cells producing 2HG: qHTS for the HT-1080-IDH1KD cell line; Potency, µM (highest dose often 46.1 µM), actives largely listed as cytotoxic; AID 686971, 2013; 360,000 compounds, 2% hits; HT-1080 IDH1 knockdown viability, ATP luminescence, 48 h
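Viability of IDH1-knockdown HT-1080 fibrosarcoma cells was assessed by CellTiter-Glo after 48 h at 37 °C with titrated compound; concentration-effect curves were classified by fit quality and response size.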
HT1080NT lethal: qHTS for induction of synthetic lethality in tumor cells producing 2HG: qHTS for the HT-1080-NT fibrosarcoma cell line; 360,000 compounds, 1.6% hits; HT-1080-NT fibrosarcoma viability, CellTiter-Glo ATP luminescence, 48 h; AID 686970, 2013; Potency, µM (titrated, usually from 46.1 µM), actives largely listed as cytotoxic;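 also: NT is the 2HG producing partner of a matched IDH1 knockdown line; nearly all actives have a fitted effect of over 55% in size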
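A 48-hour cytotoxicity screen used HT-1080-NT cells plated 2 hours before compound delivery. ATP-based CellTiter-Glo luminescence measured viability, normalized to DMSO and no-cell controls.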
Each line names hits and unclear results; the compound was inactive in the other large screens. Calls follow the shape of the dose curve; as a rule, active = well fitted curve in the direction sought with a large enough effect; inconclusive = small, poorly fitted or top-dose-only effect, or another doubt; inactive = no such curve, though single readings can be large; an effect the other way counts as inactive or inconclusive.

Cc1ccc(CNC(=O)c2cc3c(s2)CN(Cc2ccccc2)C3)cc1	HT1080NT lethal inconclusive
OC[C@@H]1CN(Cc2cccnc2)C[C@H](n2cnc3c(NC4CCCC4)ncnc32)O1	HT1080NT lethal inconclusive
N#Cc1cnn(-c2ccccc2)c1NC(=O)CN1CCN(c2ccccc2)CC1	TDP1 cell CPT inconclusive, TDP1 cell noCPT 23µM
C/C(=N\NC(=O)c1ccc(NS(=O)(=O)c2cccs2)cc1)c1ccc(O)cc1O	TDP1 cell CPT inconclusive, TGFb inhibitor inconclusive, TDP1 cell noCPT inconclusive, HT1080 IDH1KD tx 23µM, HT1080NT lethal inconclusive
Cc1ccc(C)c(NC(=O)c2ccc(CN3CC(=O)N4CCCCC4C3=O)cc2)c1 (stereo not drawn)	TDP1 cell CPT 16µM, TDP1 cell noCPT 16µM (no result: HT1080 IDH1KD tx, HT1080NT lethal)
CN1CCN(C(=O)CCCN2C(=O)/C(=C/c3ccc(Cl)cc3)SC2=S)CC1	TDP1 cell CPT 15µM, TGFb inhibitor inconclusive, TDP1 cell noCPT 12µM
COc1cccc(CNC(=O)c2cc3n(n2)CCCN(Cc2ccc(C)cc2)C3=O)c1OC	TDP1 cell CPT 23.1µM, TDP1 cell noCPT 16.4µM (no result: HT1080 IDH1KD tx, HT1080NT lethal)
O=C(N/N=C/c1ccccc1OCc1ccccc1)c1cccnc1	TDP1 cell CPT inconclusive, TDP1 cell noCPT 29µM
Cc1cc(=O)oc2cc(OCC(=O)N3CCN(C(=O)C4COc5ccccc5O4)CC3)c(Cl)cc12 (stereo not drawn)	TDP1 cell CPT inconclusive, TDP1 cell noCPT inconclusive
N#Cc1cnn(-c2ccccc2)c1NC(=O)CN1CCOCC1	none
NC(=O)c1cccc(-c2ccnc3c2CC(C(=O)NCCC(F)(F)F)O3)c1 (stereo not drawn)	TDP1 cell CPT inconclusive, HT1080NT lethal inconclusive
O=C(N/N=C/c1ccc(N2CCOCC2)cc1)c1ccccc1OCCOc1ccccc1	TDP1 cell CPT 16µM, TDP1 cell noCPT inconclusive, HT1080 IDH1KD tx inconclusive
O=C(COC(=O)c1ccccc1SCC(=O)N1CCCC1)NCc1ccc(F)cc1	none
O=C(CN1CCC(n2nnc3cc(C(F)(F)F)ccc32)CC1)Nc1ccc2c(c1)CCC2	TDP1 cell CPT inconclusive, TDP1 cell noCPT 21µM
Cc1ccccc1-n1nc(C(=O)c2cccs2)cc(-c2nc3ccccc3[nH]2)c1=N	TDP1 cell CPT 11.6µM, TDP1 cell noCPT 7.31µM
CN(C)CCn1cnc2c(c1=N)C(c1ccccc1)c1ccc3ccccc3c1O2 (stereo not drawn)	TDP1 cell CPT 18µM, TGFb inhibitor 18µM, TDP1 cell noCPT inconclusive
C/C(=N\NC(=S)Nc1ccc(C)cc1)c1cccc(N)c1	TDP1 cell CPT inconclusive, TDP1 cell noCPT inconclusive
CCCC12CN3CC(C)(CN(C1)C3c1cn(C)c3ccccc13)C2=O (stereo not drawn)	TDP1 cell CPT inconclusive, TDP1 cell noCPT inconclusive (no result: HT1080 IDH1KD tx, HT1080NT lethal)
COC(=O)c1c(O)c2ccccc2[nH]c1=O	none
O=C(O)c1ccc(N2C(=O)CC(N3CCN(c4cccc(Cl)c4)CC3)C2=O)cc1 (stereo not drawn)	TDP1 cell noCPT 3.3µM
CCc1c(C)nc(N2CCN(c3ccc(F)cc3)CC2)[nH]c1=O	TDP1 cell CPT inconclusive
CCOC(=O)[C@]12CCC=C1N(Cc1ccc(Cl)cc1Cl)C(=O)[C@H](CC(=O)N1CCOCC1)C2	TDP1 cell CPT inconclusive, TDP1 cell noCPT 21µM (no result: HepG2 viability, TGFb inhibitor)
Cc1cc(C)n(CCC(=O)N=Nc2c(O)[nH]c3ccc(Br)cc23)n1	TDP1 cell CPT inconclusive, TDP1 cell noCPT inconclusive
O=c1[nH]c2ccccc2c(O)c1O	TDP1 cell CPT 8.2µM, TDP1 cell noCPT 5.8µM, HT1080 IDH1KD tx inconclusive, HT1080NT lethal 18µM
COc1ccc(S(=O)(=O)NN(C)c2nc(C(F)(F)F)nc3ccccc23)cc1	TDP1 cell CPT inconclusive, TDP1 cell noCPT inconclusive, HT1080 IDH1KD tx 16µM, HT1080NT lethal 21µM
CCc1ccccc1NC(=O)C(CCSC)NS(=O)(=O)c1ccc2c(c1)oc(=O)n2C (stereo not drawn)	none (no result: HT1080 IDH1KD tx, HT1080NT lethal)
CCc1c(C)nc2[nH]ncn2c1=O	none
COCc1cc(=O)[nH]c(/N=C(\N)Nc2ccc(C)cc2C)n1	none
O=S(=O)(c1ccccc1)N(Cc1nc(-c2ccccc2)no1)C1CCCCC1	TDP1 cell CPT inconclusive, TDP1 cell noCPT 21µM
Cc1c(NC(=S)NC(=O)c2cccc(Br)c2)c(=O)n(-c2ccccc2)n1C	none
CCOC(=O)Cn1c(=O)n(C2CCCCC2)c2nc(-c3cccc(C)c3)nc(C(N)=O)c21	TDP1 cell CPT inconclusive (no result: HT1080 IDH1KD tx, HT1080NT lethal)
O=C(c1ccco1)N1CCN(c2ccc(N3CCCCC3)nn2)CC1	none
CCCCN(CC)C(=O)CSc1nc2c(sc3ccccc32)c(=O)n1CCc1ccccc1	TDP1 cell CPT inconclusive, TDP1 cell noCPT 5.2µM (no result: HT1080 IDH1KD tx, HT1080NT lethal)
Cc1ccccc1Nc1c(-c2ccc(Br)o2)nc2ccc(Cl)cn12	TDP1 cell CPT inconclusive, TDP1 cell noCPT inconclusive (no result: HT1080 IDH1KD tx, HT1080NT lethal)
COc1ccc(NC(=O)c2ccco2)cc1NC(=O)c1ccco1	none
CC(C)(C)c1ccc(C(=O)C2CCCN(C(=O)c3ccccn3)C2)cc1 (stereo not drawn)	TDP1 cell CPT 9.2µM, TGFb inhibitor inconclusive, TDP1 cell noCPT inconclusive
COc1ccccc1C(CNC(=O)CCNS(=O)(=O)c1ccc(Br)cc1)N1CCCC1 (stereo not drawn)	TDP1 cell CPT inconclusive, TDP1 cell noCPT inconclusive
COc1ccc(CCNC(=S)Nc2cccc3ccccc23)cc1	TDP1 cell CPT inconclusive, TGFb inhibitor inconclusive, TDP1 cell noCPT 16µM
O=C(/C=C/c1cccnc1)c1ccccc1O	TDP1 cell CPT inconclusive, TDP1 cell noCPT inconclusive
